# Experiment: probe aEGFR binding to arrayed compounds – biochemical, biotinylated probe, 635/667 nm fluorescence, primary screen (AID 1097);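 further: probe is a biotinylated anti-EGFR antibody binding compounds printed on slides; score combines fluorescence near 667 nm and signal to noise of each spot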
# Settings: small-molecule microarray, higher = more signal
row,SMILES,composite z-score
1,COC(=O)c1c2oc(c1C(=O)OC)C(=O)N[C@@H](C(C)C)Cn1cc(nn1)C1(CCCCC1)NC(=O)N[C@H](CO)CC2,-0.163
2,COc1ccccc1CN1C(=O)c2ccccc2[C@@]2(Cc3ccccc3N(CCCN(C)C)C2=O)[C@@H]1c1ccc(CO)cc1,-0.0612
3,COC(=O)[C@@]1(Cc2ccc(OC)cc2)[C@H]2c3cc(C(=O)N(C)C)n(Cc4ccc(C(F)(F)F)nc4)c3C[C@H]2CN1C(=O)c1ccccc1,0.338
4,CC(CO)N1C(=O)[C@@H]2C3C(=O)OCCC/C=C\[C@H]3OC23C=CCN(CCN2CCOCC2)C(=O)[C@@H]13 (stereo not given in full),-0.187
5,CCOC(=O)C1=C[C@@H](C(C)C)N(S(=O)(=O)c2ccc(C)cc2)[C@H]1c1ccccc1F,0.0353
6,O=C1O[C@@H](c2ccccc2)[C@@H](c2ccccc2)N2[C@@H](c3ccccc3OCCO)[C@]3(C(=O)Nc4ccc(C#CC5(O)CCCCCC5)cc43)[C@@H](C(=O)N3CCN(c4ncccn4)CC3)[C@H]12,-0.0542
7,COC(=O)c1c(CC[C@@H](CO)NC(=O)N[C@@H](Cc2ccccc2)Cn2cc(-c3ccccn3)nn2)oc(C(=O)N2CCOCC2)c1C(=O)OC,-0.183
8,COc1ccc(C(O)C2C=CC3C(=O)N(C)C(=O)C3N2N(c2ccccc2)c2ccccc2)c2ccccc12 (stereo not given),-0.0283
9,CS(=O)(=O)CCOC(=O)C1=CC(CCCO)=CC(c2ccc(CN3CCCC3)cc2)N(Cc2cccc(OC(F)(F)F)c2)C=C1C(=O)OCCS(C)(=O)=O (stereo not given),0.172
10,C=CC[C@]1(C(=O)N2CCOCC2)N=C(c2ccc(OCCCO)cc2)O[C@H]1c1ccccc1N=[N+]=[N-],-0.0406
11,CCCCN1CC=CC23O[C@@H]4/C=C\CCCOC(=O)C4[C@H]2C(=O)N(CCCCCO)[C@@H]3C1=O (stereo not given in full),-0.324
12,O=C(O)[C@@]1(CCS(=O)(=O)c2ccccc2)N=C(c2ccc(OCCCO)cc2)O[C@H]1c1ccccc1,-0.144
13,COc1ccc([Si](C)(C)[C@@H]2[C@@H](CC(=O)N3Cc4ccccc4C[C@H]3CO)O[C@]3(C(=O)N(Cc4cccc(N5CCC5=O)c4)c4ccccc43)[C@H]2C)cc1,0.0227
14,O=C1OCCC=C[C@H]2OC34C=CCN(c5ccc(Cl)cc5)C(=O)[C@H]3N(CCCO)C(=O)[C@@H]4C12 (stereo not given in full),-0.116
15,CCCCCCCCCCC(O)C1C=CC2C(=O)NC(=O)C2N1Nc1ccc(Cl)cc1Cl (stereo not given),-0.137
16,C=CCC(OC(C)=O)[C@@H]1[C@@H](N(Cc2ccc(-c3ccccc3)cc2)C(=O)Cc2ccc(F)cc2)c2cc(OCCCO)ccc2N1C(=O)c1ccc2ccccc2c1 (stereo not given in full),-0.109
17,COCC(=C=CC[C@H](O)c1cccc(OCCO)c1)C[C@H](O)c1cc(Cl)cc(Cl)c1O,0.0837
18,Cc1ccc(/C=C/C=O)cc1,-0.135
19,C=C(CCCC)/C(=C/C[C@H](OC(C)=O)c1ccc(OCCO)cc1)c1cnc2ccccc2c1,-0.0824
20,COc1cc2c(cc1O)C=[N+](Cc1cc3c(cc1Br)OCO3)CC2,-0.188
21,CCCCCCc1nc(-c2ccc(-c3ccc(Cl)c(Cl)c3)o2)c(C)c2c1[Si](C(C)C)(C(C)C)OC2,-0.233
22,COCCCNC(=O)[C@]1(Cc2ccccc2)N=C(c2ccc(OCCCO)cc2)O[C@@H]1c1ccccc1CN=[N+]=[N-],0.0326
23,[N-]=[N+]=Nc1ccccc1C[C@@]1(C(=O)N2CCCCC2)N=C(c2ccc(OCCCO)cc2)O[C@@H]1c1ccccc1,-0.0382
24,C=CCN(Cc1ccccc1)C(=O)C(c1cccs1)N(C(=O)/C=C\C(=O)O)c1ccc(CCOCCO)cc1 (stereo not given),-0.32
25,[N-]=[N+]=NCc1ccccc1[C@H]1OC(c2ccc(OCCCO)cc2)=N[C@@]1(Cc1ccccc1)C(=O)N1CCCCC1,0.038
26,CC(C)(C)OC(=O)CC[C@]1(C(=O)NCCN2CCOCC2)COC(c2ccc(OCCCO)cc2)=N1,-0.0656
27,COC(=O)[C@@]1(Cc2ccc(OC)cc2)[C@H]2c3cc(C(=O)N4CCCC4)n(CCCNc4ncc(C(F)(F)F)cc4Cl)c3C[C@H]2CN1C(=O)c1ccccc1,0.939
28,COCCOC(=O)N1C(=O)[C@@]2(c3ccccc31)[C@H](C(N)=O)[C@H]1C(=O)O[C@H](c3ccccc3)[C@H](c3ccccc3)N1[C@@H]2c1ccc(O)cc1,-0.171
29,CC(=O)NCCCC[C@@H]1NC(=O)[C@H]2C[C@@H](C(=O)NCCCCCNC(=O)CS)[C@@H](c3ccc(O)cc3)N2C1=O,-0.171
30,CCOc1ccc(N2C(=O)CSC2c2cccc([N+](=O)[O-])c2)cc1 (stereo not given),-0.0697
